Common to all, as to design: scale not given: direction of the effect not stated beside the values
The target of assay [1] is Protein translocase subunit SecA (Escherichia coli (strain K12)) (UniProt P10408). Put plainly: Assay to Identify E. coli SecA ATPase Inhibitors. The assay is classed as functional. Conditions: 30 µM.
In assay [2] the target is T1, Ubiquitin-activating enzyme e1, putative (Leishmania donovani (strain BPK282A1)) (UniProt E9BSI1).
T1 sequence (whole entry): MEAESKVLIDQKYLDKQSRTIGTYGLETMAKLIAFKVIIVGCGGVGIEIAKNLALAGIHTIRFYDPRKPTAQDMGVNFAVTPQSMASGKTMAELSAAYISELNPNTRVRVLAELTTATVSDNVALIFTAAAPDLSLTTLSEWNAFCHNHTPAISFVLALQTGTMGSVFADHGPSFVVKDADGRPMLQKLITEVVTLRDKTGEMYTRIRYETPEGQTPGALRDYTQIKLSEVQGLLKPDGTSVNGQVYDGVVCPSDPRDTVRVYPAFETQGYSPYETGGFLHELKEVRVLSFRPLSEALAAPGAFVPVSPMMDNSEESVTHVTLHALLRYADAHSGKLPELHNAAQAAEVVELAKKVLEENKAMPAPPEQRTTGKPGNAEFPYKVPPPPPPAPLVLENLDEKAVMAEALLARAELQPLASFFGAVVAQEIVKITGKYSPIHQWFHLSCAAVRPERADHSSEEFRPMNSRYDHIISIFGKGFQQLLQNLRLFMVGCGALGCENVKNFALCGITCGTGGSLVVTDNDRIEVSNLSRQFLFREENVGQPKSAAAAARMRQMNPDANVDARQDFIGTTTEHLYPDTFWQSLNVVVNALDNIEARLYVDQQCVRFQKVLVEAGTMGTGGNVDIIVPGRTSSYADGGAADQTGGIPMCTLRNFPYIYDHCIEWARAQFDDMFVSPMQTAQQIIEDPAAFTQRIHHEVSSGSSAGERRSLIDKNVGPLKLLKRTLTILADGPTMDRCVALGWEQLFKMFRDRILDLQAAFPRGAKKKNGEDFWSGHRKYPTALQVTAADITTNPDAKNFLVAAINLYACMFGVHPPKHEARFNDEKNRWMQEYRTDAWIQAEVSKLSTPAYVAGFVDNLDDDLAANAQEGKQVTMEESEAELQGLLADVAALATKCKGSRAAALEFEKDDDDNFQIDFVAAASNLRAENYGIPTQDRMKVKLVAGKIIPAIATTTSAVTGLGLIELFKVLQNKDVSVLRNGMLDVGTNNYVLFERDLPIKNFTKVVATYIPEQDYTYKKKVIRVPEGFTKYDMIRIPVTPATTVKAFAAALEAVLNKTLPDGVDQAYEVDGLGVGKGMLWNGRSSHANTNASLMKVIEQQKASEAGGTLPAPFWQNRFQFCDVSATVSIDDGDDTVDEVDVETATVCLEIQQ
Description: Leishmania donovani Ubiquitin Activating Enzyme (LdE1). The assay is classed as functional. Particulars: 30 µM.

In assay [3] the target is AMP-activated protein kinase, AMPK (Homo sapiens) (UniProt P54646+O43741+P54619+Q9UGJ0+Q9Y478+Q13131+Q9UGI9). Put plainly: AMP-dependent Kinase enzyme assay. An in vitro enzyme assay that detects ADP turnover that is directly proportional to AMPK activity. This uses naive AMPK that is activated during the assay with MK-8722. The class given is functional. Conditions: 30 µM.

Assay [4] addresses Sialic acid-binding Ig-like lectin 9 (Homo sapiens) (UniProt Q9Y336). Put plainly: Hs-Siglec9 ALPHAscreen SOP 20170721. Particulars: 10 µM. For orientation: Alpha assays give light when donor and acceptor beads are brought close together.
For the next assay, the system named is Trypanosoma cruzi. Put plainly: Trypanosoma cruzi phosphomannomutase and mannose-1-phosphate guanylyltransferase assay. The assay is classed as functional. Conditions: 10 µM.
For assay [5], the target named is T2, Arginase-2, mitochondrial (Homo sapiens) (UniProt P78540).
T2 sequence (whole entry): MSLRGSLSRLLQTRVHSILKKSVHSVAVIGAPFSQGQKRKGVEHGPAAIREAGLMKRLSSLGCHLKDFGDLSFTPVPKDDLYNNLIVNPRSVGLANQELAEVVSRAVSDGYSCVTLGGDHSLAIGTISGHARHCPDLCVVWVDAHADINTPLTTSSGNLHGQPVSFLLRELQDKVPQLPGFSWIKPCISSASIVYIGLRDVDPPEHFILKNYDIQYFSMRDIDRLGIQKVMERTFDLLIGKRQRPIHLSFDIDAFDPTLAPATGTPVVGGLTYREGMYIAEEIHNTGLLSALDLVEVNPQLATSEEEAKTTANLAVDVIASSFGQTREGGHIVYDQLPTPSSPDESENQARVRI
Put plainly: in vitro enzyme assay to detect the production of urea directly proportional to the activity of Arginase II. Note: in the data most compounds retested in dose-response had high values. The assay is classed as functional. Particulars: 33.3 µM.

Assay [6] has as its target T3, Proteasome subunit beta (Trypanosoma cruzi) (UniProt O96673).
T3 sequence (whole entry): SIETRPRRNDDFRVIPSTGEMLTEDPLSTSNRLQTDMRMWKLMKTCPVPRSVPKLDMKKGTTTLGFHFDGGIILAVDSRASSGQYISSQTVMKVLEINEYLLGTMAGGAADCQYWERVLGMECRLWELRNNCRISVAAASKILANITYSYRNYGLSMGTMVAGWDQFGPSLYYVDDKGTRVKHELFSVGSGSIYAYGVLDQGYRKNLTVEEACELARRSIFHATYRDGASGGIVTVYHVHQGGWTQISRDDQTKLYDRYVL
Description: Trypanosoma cruzi proteasome chymotrypsin-like activity (TcProtChymo) assay. Note: in the data most compounds retested in dose-response had high values. The assay is classed as functional. Particulars: 9.37 µM.

The species entered for a further assay is Homo sapiens. Description: To identify inhibition of the IFN signalling (Jak-Stat) pathway via expression of an eGFP reporter gene under the control of an IFN-stimulated response element (ISRE) containing MxA promoter. The assay is classed as functional. Conditions: 30 µM.
Assay [7] concerns the target T4, Tyrosyl-tRNA synthetase, putative (Trypanosoma cruzi (strain CL Brener)) (UniProt Q4DSP6).
T4 sequence (whole entry): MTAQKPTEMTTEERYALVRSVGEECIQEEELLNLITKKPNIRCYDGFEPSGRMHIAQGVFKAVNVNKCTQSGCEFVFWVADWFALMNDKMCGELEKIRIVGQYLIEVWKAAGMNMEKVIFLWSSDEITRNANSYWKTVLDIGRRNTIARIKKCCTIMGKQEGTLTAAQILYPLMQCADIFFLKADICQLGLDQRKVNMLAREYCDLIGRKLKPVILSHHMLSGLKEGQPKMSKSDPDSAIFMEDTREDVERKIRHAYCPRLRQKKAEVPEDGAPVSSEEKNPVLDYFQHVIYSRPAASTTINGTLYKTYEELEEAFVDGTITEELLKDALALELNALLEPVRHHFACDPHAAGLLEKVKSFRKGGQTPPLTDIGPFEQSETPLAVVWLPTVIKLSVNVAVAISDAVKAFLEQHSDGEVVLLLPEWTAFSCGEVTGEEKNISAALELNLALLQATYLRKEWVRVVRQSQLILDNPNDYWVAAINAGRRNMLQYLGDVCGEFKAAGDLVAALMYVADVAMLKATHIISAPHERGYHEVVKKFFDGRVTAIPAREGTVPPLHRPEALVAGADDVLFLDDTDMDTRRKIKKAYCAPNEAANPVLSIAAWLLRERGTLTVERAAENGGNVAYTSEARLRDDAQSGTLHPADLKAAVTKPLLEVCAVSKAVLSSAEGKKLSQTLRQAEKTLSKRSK
Description: Trypanosoma cruzi tyrosyl tRNA synthetase (TcYRS) _High Tyrosine SOP. Note: in the data most compounds retested in dose-response had high values. The class given is functional. Particulars: 30 µM.

The target in assay [8] is T4, Tyrosyl-tRNA synthetase, putative (Trypanosoma cruzi (strain CL Brener)). Description: Trypanosoma cruzi tyrosyl tRNA synthetase (TcYRS) SOP. Particulars: 30 µM. The class given is functional.
Assay [9] has as its target Chromo domain-containing protein 1 (Saccharomyces cerevisiae (strain ATCC 204508 / S288c) (Baker's yeast)) (UniProt P32657). Description: ScCHD-1 Enzyme Inhibition Assay. Note: in the data most compounds retested in dose-response had high values. The assay is classed as functional. Conditions: 30 µM.

For some of these results: Potency and affinity values are given separately.

Chain of Chromo domain-containing protein 1 (Saccharomyces cerevisiae (strain ATCC 204508 / S288c) (Baker's yeast)) (P32657 whole entry, the tested form may be a part): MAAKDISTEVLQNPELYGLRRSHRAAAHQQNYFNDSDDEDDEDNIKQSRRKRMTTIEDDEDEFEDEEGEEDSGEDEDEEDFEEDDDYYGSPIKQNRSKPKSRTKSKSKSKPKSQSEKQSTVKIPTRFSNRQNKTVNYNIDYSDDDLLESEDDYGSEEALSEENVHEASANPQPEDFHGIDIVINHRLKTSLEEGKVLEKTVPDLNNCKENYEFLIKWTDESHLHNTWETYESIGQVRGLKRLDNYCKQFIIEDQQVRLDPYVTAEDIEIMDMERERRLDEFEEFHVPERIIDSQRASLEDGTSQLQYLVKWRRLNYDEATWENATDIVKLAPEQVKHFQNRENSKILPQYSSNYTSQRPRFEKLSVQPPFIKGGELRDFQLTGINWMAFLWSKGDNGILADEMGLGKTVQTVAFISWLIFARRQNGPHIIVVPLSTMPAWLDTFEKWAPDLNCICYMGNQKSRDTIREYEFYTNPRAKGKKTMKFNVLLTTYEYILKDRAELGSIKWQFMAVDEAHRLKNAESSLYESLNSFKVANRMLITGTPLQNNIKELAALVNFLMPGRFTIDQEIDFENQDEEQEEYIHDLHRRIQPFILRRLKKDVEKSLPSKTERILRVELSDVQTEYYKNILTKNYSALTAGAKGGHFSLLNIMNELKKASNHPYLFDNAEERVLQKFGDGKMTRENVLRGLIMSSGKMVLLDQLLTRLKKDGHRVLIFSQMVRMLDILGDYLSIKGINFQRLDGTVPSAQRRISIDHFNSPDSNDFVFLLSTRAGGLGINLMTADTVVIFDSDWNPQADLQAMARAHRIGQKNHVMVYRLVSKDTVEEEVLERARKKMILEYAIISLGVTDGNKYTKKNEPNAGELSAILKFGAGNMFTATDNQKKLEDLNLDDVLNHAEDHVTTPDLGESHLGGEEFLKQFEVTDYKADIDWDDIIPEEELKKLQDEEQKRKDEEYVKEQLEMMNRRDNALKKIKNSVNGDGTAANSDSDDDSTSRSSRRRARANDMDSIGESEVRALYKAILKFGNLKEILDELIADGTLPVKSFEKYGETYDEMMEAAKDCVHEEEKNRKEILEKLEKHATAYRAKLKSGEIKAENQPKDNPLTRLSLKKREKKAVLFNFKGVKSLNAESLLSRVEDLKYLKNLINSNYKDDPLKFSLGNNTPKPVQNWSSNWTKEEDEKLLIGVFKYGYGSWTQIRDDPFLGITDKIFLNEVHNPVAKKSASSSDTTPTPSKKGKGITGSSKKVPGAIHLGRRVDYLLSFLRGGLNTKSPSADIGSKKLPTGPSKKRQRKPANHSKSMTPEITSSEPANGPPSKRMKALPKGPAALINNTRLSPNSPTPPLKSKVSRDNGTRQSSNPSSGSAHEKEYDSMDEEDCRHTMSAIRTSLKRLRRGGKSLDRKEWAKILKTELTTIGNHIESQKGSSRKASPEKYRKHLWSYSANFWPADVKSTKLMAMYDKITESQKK
Chain of Sialic acid-binding Ig-like lectin 9 (Homo sapiens) (Q9Y336 whole entry): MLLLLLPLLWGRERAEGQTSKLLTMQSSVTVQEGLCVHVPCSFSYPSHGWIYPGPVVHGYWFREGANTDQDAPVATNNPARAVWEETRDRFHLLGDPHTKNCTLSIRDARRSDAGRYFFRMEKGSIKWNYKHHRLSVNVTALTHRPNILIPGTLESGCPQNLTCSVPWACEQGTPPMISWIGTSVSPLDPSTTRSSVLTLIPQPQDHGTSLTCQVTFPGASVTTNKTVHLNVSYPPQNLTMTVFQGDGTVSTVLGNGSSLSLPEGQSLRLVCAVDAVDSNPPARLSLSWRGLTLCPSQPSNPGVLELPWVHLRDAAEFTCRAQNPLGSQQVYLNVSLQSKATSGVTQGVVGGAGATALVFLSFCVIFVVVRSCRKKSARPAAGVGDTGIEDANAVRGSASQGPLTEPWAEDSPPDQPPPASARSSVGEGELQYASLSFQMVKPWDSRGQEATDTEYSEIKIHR
Chain of Protein translocase subunit SecA (Escherichia coli (strain K12)) (P10408 whole entry): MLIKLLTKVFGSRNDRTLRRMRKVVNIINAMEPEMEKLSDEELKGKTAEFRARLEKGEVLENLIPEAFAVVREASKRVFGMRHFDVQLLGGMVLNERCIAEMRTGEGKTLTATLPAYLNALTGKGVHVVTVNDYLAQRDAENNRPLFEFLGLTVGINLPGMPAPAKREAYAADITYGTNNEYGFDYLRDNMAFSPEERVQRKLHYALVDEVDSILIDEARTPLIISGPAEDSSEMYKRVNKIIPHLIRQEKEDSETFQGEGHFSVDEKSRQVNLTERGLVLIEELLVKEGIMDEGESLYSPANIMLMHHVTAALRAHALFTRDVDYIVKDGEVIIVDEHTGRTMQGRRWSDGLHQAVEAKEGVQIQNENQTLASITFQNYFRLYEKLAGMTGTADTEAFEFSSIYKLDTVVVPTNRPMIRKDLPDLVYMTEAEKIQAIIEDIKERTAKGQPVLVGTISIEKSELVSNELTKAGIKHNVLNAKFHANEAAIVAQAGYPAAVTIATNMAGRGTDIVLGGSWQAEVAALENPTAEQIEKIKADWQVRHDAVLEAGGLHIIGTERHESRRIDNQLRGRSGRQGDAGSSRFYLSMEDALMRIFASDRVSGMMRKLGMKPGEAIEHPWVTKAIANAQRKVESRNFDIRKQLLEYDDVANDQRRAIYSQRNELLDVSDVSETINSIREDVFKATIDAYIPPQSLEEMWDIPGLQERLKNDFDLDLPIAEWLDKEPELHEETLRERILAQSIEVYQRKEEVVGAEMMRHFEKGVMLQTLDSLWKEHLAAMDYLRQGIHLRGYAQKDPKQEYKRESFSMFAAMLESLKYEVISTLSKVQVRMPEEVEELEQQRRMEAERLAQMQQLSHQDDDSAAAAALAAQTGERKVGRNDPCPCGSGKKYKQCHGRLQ

As to `c1coc(-c2nnc(CN3CCCC(CN4CCCCCC4)C3)o2)c1` (stereo unspecified), the Percent Effect in [1] was -4.64%; in assay [2] it was 7.89%; in [3] it was 0.651%; in [4], 1.71%; in the assay on Trypanosoma cruzi, 8.67%; in [5], -7.1%. The Percent Effect is -1.25% in assay [6]; 4.66% in the assay listed under Homo sapiens; 5.32% in [7]; 10.4% in assay [8]; -3.8% in [9].

`O=C(Cc1ccc2c(c1)OCCO2)NC1CCN(CC(F)F)CC1`: the Percent Effect in assay [1] was -6.42%; in assay [2], 7.79%; in assay [3], 6.85%; in assay [4] it was 8.97%; in the assay with Trypanosoma cruzi it was -3%; in assay [5], 0%. The Percent Effect is 6.93% in [6]; -4.72% in the assay filed under Homo sapiens; 3.88% in [7]; 9.76% in [8]; -6.97% in assay [9].

Turning to `CC(NC(=O)N(C)Cc1ccncc1)c1nncn1C` (stereo unspecified), the Percent Effect was -3.28% in assay [1]; 20.8% in [2]; 3.42% in assay [3]; 21% in [4]; 2.43% in the assay with Trypanosoma cruzi; 22.5% in assay [5]. Moreover, the Percent Effect is 13.2% in assay [6]; -6.33% in the assay listed under Homo sapiens; 1.05% in assay [7]; 15.4% in assay [8]; -7.53% in [9].

With `COCC1CCN(C(=O)c2cccc(S(=O)(=O)NC3CCCC3)c2)C1` (stereo unspecified), the Percent Effect in [1] was 1.68%; in assay [2], 16.2%; in [3], -0.427%; in [4], 10.5%; with Trypanosoma cruzi it was 1.66%; in assay [5], 10.2%. For the same compound, the Percent Effect in assay [6] is 17.4%; in the assay filed under Homo sapiens, 13.5%; in assay [7] it was 5.38%; in assay [8], 21%; in assay [9], -13.4%.

Turning to `Cc1nc(CN2CCCN(CCOc3cccc(C#N)c3)CC2)no1`, the Percent Effect in [1] was -0.969%; in [2] it was 13.2%; in assay [3], -4.74%; in assay [4] it was -2.13%; in the assay with Trypanosoma cruzi, -7.38%; in [5], 3.24%. Further, the Percent Effect in [6] is 16.3%; in the assay listed under Homo sapiens, 7.6%; in [7] it was 6.4%; in assay [8], 11.1%; in [9] it was -9.28%.

On to `CCc1nc(CCNC(=O)C2CCOC2)sc1C` (stereo unspecified), for which the Percent Effect in assay [1] was -4.95%; in assay [2], 8.11%; in assay [3], -4.04%; in [4] it was 10.6%; in the assay on Trypanosoma cruzi, 1.76%; in [5] it was 3.75%. Also, the Percent Effect was 5.5% in assay [6]; 9.42% in the assay filed under Homo sapiens; 6.93% in assay [7]; 8.54% in assay [8]; -0.947% in [9].

With `COC(=O)C(C)(C)NC(=O)C1CC(=O)N(C2CCCC2)C1` (stereo unspecified), the Percent Effect is -0.563% in assay [1]; 11% in assay [2]; -0.48% in assay [3]; 5.96% in [4]; 3.17% in the assay with Trypanosoma cruzi; -2.79% in [5]. The Percent Effect in assay [6] is 9.85%; in the assay filed under Homo sapiens, 26.3%; in assay [7], 11.5%; in assay [8], 25.9%; in assay [9], -1.54%.

As to `O=C(NCCNS(=O)(=O)c1ccc2c(c1)CCCC2)c1ccoc1`, the Percent Effect was -4.38% in [1]; 13.3% in assay [2]; -3.34% in assay [3]; 15.1% in assay [4]; 3.41% in the assay on Trypanosoma cruzi; 10.9% in assay [5]. Besides, the Percent Effect in assay [6] was 5.41%; in the assay listed under Homo sapiens, 29.3%; in assay [7] it was 6.01%; in assay [8], 13.6%; in assay [9], 0.0598%.

For `O=C(NCCC1CCCO1)c1ccccc1N1CCOCC1` (stereo unspecified), the Percent Effect in assay [1] is -4.55%; in assay [2], 2.74%; in assay [3] it was -1.11%; in assay [4], 12.4%; in the assay with Trypanosoma cruzi it was 4.56%; in [5], -5.99%. In addition, the Percent Effect in assay [6] is 10.7%; in the assay filed under Homo sapiens it was 8.12%; in [7], 10.4%; in assay [8], 18.5%; in [9], -2.02%.

For `CC(=O)c1cccc(NC(=O)COc2c(C)n(C)ccc2=O)c1`, the Percent Effect in assay [1] was -3.77%; in assay [2], 9.33%; in assay [3], 5.33%; in assay [4], 5.82%; with Trypanosoma cruzi, -2.95%; in assay [5] it was -12.5%. The Percent Effect is 16.1% in assay [6]; 7.79% in the assay filed under Homo sapiens; 7.41% in assay [7]; 20.5% in assay [8]; -2.85% in assay [9].

`c1ccc(Cn2cncn2)c(CNCC2CNc3ccnn3C2)c1` (stereo unspecified): the Percent Effect is 0.235% in assay [1]; 20.8% in assay [2]; -8.08% in [3]; 4.1% in [4]; 10.3% with Trypanosoma cruzi; 1.78% in assay [5]. The Percent Effect in assay [6] is 8.45%; in the assay listed under Homo sapiens, 12.4%; in [7] it was 12.6%; in [8], 21.9%; in assay [9], -7.41%.

The values are drawn from ChEMBL document CHEMBL3988442, “University of Dundee, Small-Polar-MMV Screening Library” (2021).
